Results: PubChem BioAssay AID1117319 (Southern Research Institute, 2015)
Values joined by “and” are separate entries in the source; they are usually repeats but may differ in a detail not shown here. Equal values may be shown once. The whole screen tested about 260,000 compounds, of which about 1,500 (0.58%) were called active. About 5% were inconclusive and are not listed.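 Rule for the calls: active = inhibition above a set limit at one or more doses, reproduced on every date tested; inconclusive = results disagree between test dates, or hit never tested in dose response; inactive = the rest.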 The list is a sample of the results. Potency and affinity values are given separately.

Each molecule was assayed against Virion infectivity factor (Human immunodeficiency virus type 1 group M subtype B (isolate BH10)) + Virion infectivity factor (Human immunodeficiency virus type 1 group M subtype B (isolate BRU/LAI)) + Virion infectivity factor (Human immunodeficiency virus type 1 group M subtype B (isolate PCV12)) + Virion infectivity factor (Human immunodeficiency virus type 1 group M subtype B (isolate HXB2)) + DNA dC->dU-editing enzyme APOBEC-3G (Homo sapiens) (UniProt P69720+P69721+P69722+P69723+Q9HC16) (assay: HIV-1 Vif–A3G interaction blockers – biochemical, TR-FRET, GST-Vif 1-94, biotin-A3G peptide, dose response retest, primary screen (AID 1117319;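 note: Vif residues 1-94 fused to GST binding biotinylated APOBEC3G peptide 110-148; 0% = full assay without inhibitor and 100% = GST in place of GST-Vif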)). Conditions: TR-FRET GST-Vif / biotin-A3G peptide binding; stronger effect = higher value.

inhibition, inactive:
CNCc1ccccc1Sc1ccc(OC)cc1 4.31%, CNCc1ccccc1Sc1cccc2ccccc12 -4.29%, CNCc1ccccc1Sc1cccc(O)c1 -4.96%, Cc1ccc(O)c(Sc2cc(C)ccc2O)c1 3.64%, O=C(COc1cc(F)ccc1[N+](=O)[O-])Nc1ccc2c(c1)OCO2 -6.99%, CNCCCOc1cccc(Oc2ccccc2)c1 9.66%, COc1cccc2cc(C(=O)c3ccccc3)oc12 -4.51%, O=C(Nc1ccc2c(c1)OCO2)c1cc2ncc(Br)cn2n1 6.91%, O=C(NCc1ccc2c(c1)OCO2)c1ccccn1 10.1%, O=C(NN1CCOCC1)c1cc(-c2ccc(Cl)c(Cl)c2)nc2ccccc12 -15.2%, CC1CC(OCC(O)CN2CCOCC2)CC(C)(C)C1 (stereo not given) -2.99%, N#CCC(=O)Nc1ccc(C(=O)OC(C(=O)Nc2cc(C(F)(F)F)ccc2Cl)c2ccccc2)cc1 (stereo not given) 6.13%, CCOC(=O)C(=NC1CCS(=O)(=O)C1)NNc1cc(Cl)ccc1Cl (stereo not given) 11.7%, COC(=O)Cn1ncn2cccc2c1=O 31%, CCOC(=O)CCCn1ncn2c(cc3occc32)c1=O 7.22%, CC1CCCCC1NC(=O)CCNS(=O)(=O)c1ccc2c(c1)CCC(=O)N2 (stereo not given) 6.16%, COC(=O)c1ccc(C)c(NC(=O)c2nn(C)c(=O)c3ccccc23)c1 0.46%, CCCn1nc(C(=O)Nc2cccc(C(=O)OC)c2)c2ccccc2c1=O 0.28%, CCN(C(=O)C1CCCCC1)c1nnc(-c2cccnc2)s1 -11.9%, O=C(C1CCN(S(=O)(=O)c2cccc3cccnc23)CC1)N1CCN(c2ccccc2)CC1 3.12%, O=C(C1CCCN1S(=O)(=O)c1cccc2cccnc12)N1CCc2ccccc2C1 (stereo not given) 8.45%, O=C1CCCN1CCCNC(=S)Nc1cccc2ccccc12 30.4%, CC(C)OC(=O)CSc1nnc(-c2ccncc2)n1N -2.43%, O=c1cc(CN2CCc3ccccc32)nc2sccn12 23.2%, O=c1cc(CN2CCCc3ccccc32)nc2sccn12 22%, Cc1ccc(CCNc2ncnc(Cl)c2N)cc1 -3.15%, Cc1nn(C)cc1/C=N\NC(=O)c1ccc(Cn2cc(Cl)cn2)cc1 -3.19%, COc1cccc(C(C#N)N2N=C(C)CC2(C)C)c1O (stereo not given) -2.38%, COc1cc(C(C#N)N2CCCCC2)ccc1O (stereo not given) 7.46%, O=S(=O)(Nc1cccc(-n2cnnn2)c1)c1ccccc1F -7.41%, COc1ccc(N=Cc2sc3ccccc3c2Cl)cc1 0.88%, Oc1c(C=Nc2ccccc2)sc2ccccc12 -6.91%, CCCOc1ccc(NC(N)=O)cc1OCCC 0.61%, C=C1CCN([C@H](C(=O)NCc2ccc(OC)cc2)C(C)C)S(=O)(=O)c2ccccc21 2.28%, CCCn1nnc(NC(=O)c2ccc(-c3cc(Cl)ccc3Cl)o2)n1 3.66%, O=C(NNC(=O)c1ccc(Cl)c(Cl)c1)c1cccnc1 -10.1%, COCc1nnc(NS(=O)(=O)c2ccc(Cl)cc2)s1 -13.7%, Nc1ccc(S(=O)C(F)(F)F)cc1 (stereo not given) -4.35%, CC[n+]1ccc(C[n+]2ccccc2)c2ccccc21 31.8%, Cc1ccnc2ccc(P(=O)(c3ccccc3)c3ccccc3)cc12 -4.5%, Cc1cc[n+](CCC(=O)O)c2ccccc12 27.6%, CC(C)CN(C(=O)COC(=O)Cc1c[nH]c2ccccc12)C1CCS(=O)(=O)C1 (stereo not given) -1.62%, Cn1cnc([N+](=O)[O-])c1C(=O)Nc1cccc([N+](=O)[O-])c1 -0.16%, CCc1ccc(NC(=O)CSCc2ccc(C(=O)O)cc2)cc1 2.67%, O=C(/C(=C(\[O-])c1ccccc1)[n+]1ccc2ccccc2c1)c1ccc(Cl)cc1 -6.22%, Cc1cc(C)c(S(=O)(=O)Nc2cc(SCC(=O)O)c(O)c3ccccc23)cc1C 29.4%, Cc1ccc(C)c(S(=O)(=O)Nc2cc(SCC(=O)O)c(O)c3ccccc23)c1 30.9%, COC(=O)c1cc2sccc2n1CC(=O)Nc1ccc(OC)c(OC)c1OC -6.58% and -2.62%, Cc1ccc(-c2nnc3n2CCCCC3)cc1 32.1%, C1CCc2nnc(-c3nnc4n3CCCCC4)n2CC1 -7.36%, O=C(Nc1cccc2nsnc12)c1ccc2c(c1)OCO2 -0.24%, COc1cccc(OCC(O)CN2CCN(c3ccc(Cl)cc3)CC2)c1 (stereo not given) 2.34%, COc1ccc(O)c(/C=N/c2sc(C)c(C)c2C#N)c1 10.1%, COc1ccc(S(=O)(=O)N2CCOCC2)cc1C(=O)Nc1cc(C)on1 2.2%, Cc1nn(-c2ccccc2)c(Cl)c1C1C(C#N)=C(N)Oc2c1c(C)nn2-c1ccccc1 (stereo not given) 2.03%, CCOC(=O)C1=C(C)OC(N)=C(C#N)C1c1c(C)nn(-c2ccc(C)cc2)c1Cl (stereo not given) 1.7%, CC(=O)c1cccc(OCc2cc(C(=O)N(C)Cc3nccs3)no2)c1 -3%, CC(C)(C)c1ccc(N2C(=O)CC(C/C=C/c3ccccc3)C2=O)cc1 (stereo not given) -5.69%, O=C(COC(=O)c1ccc(S(=O)(=O)Nc2ccccc2)cc1)NCc1ccco1 3.75%, O=C(COC(=O)c1ccc(NS(=O)(=O)c2cccs2)cc1)NCC1CCCO1 (stereo not given) -1.37%, CC1CC(=O)Nc2ccccc2N1C(=O)CN1C(=O)C(=O)N(C)C1=O (stereo not given) 3.84%, CC(=O)Nc1ccc(/C=N/Nc2nncc3ccccc23)cc1 -1.2%, Cc1cccc(C)c1NC(=O)COC(=O)CN1C(=O)C2CCCCC2C1=O (stereo not given) -6.55%, O=C1C2C3C=CC(C3)C2C(=O)N1c1ccccc1 (stereo not given) 23.8%, O=C1C2C3CCC(CC3)C2C(=O)N1c1ccccc1 (stereo not given) 3.86%
